Measurements as given in PubChem BioAssay (NCI).
About 83,000 compounds went through this panel and 20% of them were active in at least one assay; those are over-represented in the sample as a whole.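 The test compound was applied at a single concentration to cells in 96-well plates for 48 hours, and percent growth was recorded.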 Values without a mark were called inactive. Calls of active or inactive are those of the source. How the source made its calls: active means growth percent below 10; inactive means the rest.

Experiments:
Experiment in all cases: NCI-60 one-dose screen, 48 h (100 = growth as untreated, 0 = no growth, -100 = all killed)
[1] = tested on: HCT-15 colon; conditions: 10 µM unless noted
[2] = tested on: HT29 colon; conditions: 10 µM unless noted
[3] = tested on: SNB-75 CNS; conditions: 10 µM unless noted
[4] = tested on: U251 CNS; conditions: 10 µM unless noted
[5] = tested on: PC-3 prostate; conditions: 10 µM unless noted
[6] = tested on: LOX IMVI melanoma; conditions: 10 µM unless noted
[7] = tested on: SK-MEL-2 melanoma; conditions: 10 µM unless noted
[8] = tested on: EKVX NSCLC; conditions: 10 µM unless noted
[9] = tested on: TK-10 renal; conditions: 10 µM unless noted
[10] = tested on: ACHN renal; conditions: 10 µM unless noted
[11] = tested on: CAKI-1 renal; conditions: 10 µM
[12] = tested on: A498 renal; conditions: 10 µM unless noted
[13] = tested on: CCRF-CEM leukemia; conditions: 10 µM unless noted
[14] = tested on: MOLT-4 leukemia; conditions: 10 µM unless noted
[15] = tested on: SNB-19 CNS; conditions: 10 µM unless noted
[16] = tested on: SK-MEL-5 melanoma; conditions: 10 µM unless noted
[17] = tested on: UACC-62 melanoma; conditions: 10 µM unless noted
[18] = tested on: SK-MEL-28 melanoma; conditions: 10 µM unless noted
[19] = tested on: SN12C renal; conditions: 10 µM unless noted
[20] = tested on: UO-31 renal; conditions: 10 µM unless noted

SMILES | growth [1] | growth [2] | growth [3] | growth [4] | growth [5] | growth [6] | growth [7] | growth [8] | growth [9] | growth [10] | growth [11] | growth [12] | growth [13] | growth [14] | growth [15] | growth [16] | growth [17] | growth [18] | growth [19] | growth [20]
C=C1C(=O)O[C@@H]2C[C@@H](C)/C=C\C(=O)[C@](C)(OC(C)=O)C[C@H](OC(=O)/C(C)=C\C)[C@@H]12 | -26% (active) | -48.6% (active) | 38.2% | 2.55% (active) | 1.27% (active) | -75.1% (active) | -15.9% (active) | 5.52% (active) | -61% (active) | -75.5% (active) | -11.1% (active) | 38.8% | -17% (active) | 2.13% (active) | – | – | – | – | – | –
Oc1ccc(CSc2nnc(-c3cnccn3)n2-c2ccccc2)c2cccnc12 | 19.3% | 79.5% | – | 20.4% | 30% | 15.5% | 42.6% | 44% | 37.7% | 15.4% | 16.7% | 10.9% | 16.7% | 21.3% | 19.7% | -22.6% (active) | 2.61% (active) | 32.5% | 24.5% | 10.7%
NC(=S)N/N=C(/C=C/c1cn(-c2ccccc2)nc1-c1ccc(Cl)cc1)c1cc2ccccc2oc1=O | 19.9% | 36.1% | – | 35.4% | 28% | 36% | 82.5% | 35% | 89.9% | 43.7% | 45.9% | 69.3% | 8.22% (active) | 23.7% | 47.6% | 30.4% | 49.6% | 73% | 44.3% | 28.5%
O=C(CN1C(=O)CSC1=O)Nc1ccc(C(=O)/C=C/c2cc3ccccc3nc2Cl)cc1 | 79.3% | 17.4% | – | 77.2% | 70.5% | 37.5% | 88.5% | 72.1% | 92.1% | 83.5% | 63% | 94.3% | 45.5% | 36.4% | 83.4% | 34% | 74% | 95.4% | 83.8% | 59.5%
NC(=O)N1N=C(c2cc3ccccc3oc2=O)CC1c1cn(-c2ccccc2)nc1-c1ccc(Cl)cc1 (configuration not stated) | 19.4% | 35.9% | – | 30.5% | 25.9% | 20.3% | 71.8% | 24.3% | 93.4% | 32.5% | 32.9% | 54.5% | 7.27% (active) | 17.3% | 45% | 19.5% | 38.7% | 60.1% | 47.4% | 17.8%
N/C(=N\c1nc2c(Cl)cccc2s1)C(Cl)(Cl)Cl | 81.3% | 46.8% | – | 57.3% | 65% | 62.4% | 105% | 52.6% | 83.5% | 19.6% | 43.9% | 29.9% | 97.3% | 92.1% | 72.7% | 96.1% | 75.4% | 83.3% | 91.9% | 61%
CCOC(=O)c1c(NC(=O)c2cccc(C(F)(F)F)c2)sc2c(CN3CCN(C)CC3)c(O)ccc12 | -82.3% (active) | -31.6% (active) | – | -79.1% (active) | -33.9% (active) | -94.7% (active) | 94.7% | 70.4% | -52.7% (active) | -98.8% (active) | -73.9% (active) | 77.5% | -23.8% (active) | -27.8% (active) | -53.9% (active) | 52.7% | -67.5% (active) | -60.5% (active) | -83.7% (active) | -95% (active)
Nc1c(C(=O)c2ccccc2)sc2nc(-c3cnccn3)cc(-c3cccs3)c12 | 106% | 107% | – | 104% | 100% | 101% | 111% | 95.6% | 106% | 98.3% | 89.9% | 106% | 100% | 105% | 96.5% | 103% | 87.1% | 106% | 95.2% | 88.4%
